Measured values from PMC4336329 (PLoS ONE, 2015).
The whole screen tested about 310,000 compounds, of which about 14,000 (4.5%) showed an effect of 50% or more. The effect is printed as a negative number. Many of the other results were omitted from the sample, so strong results are more common in it than they were.
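Also: peak tail current of the secondary pulse compared with the same well before compound.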

These compounds were tested against human ether-à-go-go-related gene (hERG) potassium channel (human, UniProt Q12809) (assay: primary screen, population patch clamp on CHO cells stably expressing hERG; higher = less effect of the substance).
Sequence of human ether-à-go-go-related gene (hERG) potassium channel (Q12809 whole entry, looked up): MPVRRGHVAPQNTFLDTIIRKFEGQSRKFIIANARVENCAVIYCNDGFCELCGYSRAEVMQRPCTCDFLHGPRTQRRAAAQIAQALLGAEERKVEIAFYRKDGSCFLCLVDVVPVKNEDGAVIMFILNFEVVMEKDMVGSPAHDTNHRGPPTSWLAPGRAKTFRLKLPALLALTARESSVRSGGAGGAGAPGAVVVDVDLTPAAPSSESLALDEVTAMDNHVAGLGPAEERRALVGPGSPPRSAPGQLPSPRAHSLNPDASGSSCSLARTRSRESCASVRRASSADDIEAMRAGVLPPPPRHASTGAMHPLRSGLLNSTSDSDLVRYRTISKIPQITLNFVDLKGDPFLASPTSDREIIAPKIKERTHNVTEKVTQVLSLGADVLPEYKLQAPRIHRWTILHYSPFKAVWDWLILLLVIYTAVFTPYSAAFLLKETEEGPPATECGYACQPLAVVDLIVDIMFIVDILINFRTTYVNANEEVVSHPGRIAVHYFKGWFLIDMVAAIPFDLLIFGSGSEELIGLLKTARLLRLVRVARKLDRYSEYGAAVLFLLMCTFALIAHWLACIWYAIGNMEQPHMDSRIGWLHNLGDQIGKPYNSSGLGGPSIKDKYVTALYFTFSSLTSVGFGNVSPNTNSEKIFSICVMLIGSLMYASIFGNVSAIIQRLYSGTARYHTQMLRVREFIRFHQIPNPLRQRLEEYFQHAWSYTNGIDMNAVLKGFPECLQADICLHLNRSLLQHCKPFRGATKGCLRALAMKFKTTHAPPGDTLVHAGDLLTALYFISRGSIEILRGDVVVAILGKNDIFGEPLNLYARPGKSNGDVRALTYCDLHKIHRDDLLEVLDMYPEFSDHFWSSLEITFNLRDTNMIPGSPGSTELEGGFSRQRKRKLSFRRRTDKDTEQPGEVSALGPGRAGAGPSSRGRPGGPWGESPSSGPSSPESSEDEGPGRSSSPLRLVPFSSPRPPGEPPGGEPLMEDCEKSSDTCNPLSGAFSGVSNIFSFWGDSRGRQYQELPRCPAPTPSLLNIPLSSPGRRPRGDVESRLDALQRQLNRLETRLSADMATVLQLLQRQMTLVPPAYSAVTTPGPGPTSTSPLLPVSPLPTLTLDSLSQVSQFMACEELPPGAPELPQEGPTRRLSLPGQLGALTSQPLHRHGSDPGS
`CC(=NCC1CCCO1)c1c(O)n(C2CCCCC2)c(=O)[nH]c1=O` (stereo not drawn) was tested, and the “hERG current change (%, negative = inhibition) at 10uM” value was -9.77%.
For `CCOc1ccccc1N1CCN(C(=O)CNC(=O)c2sc3ccccc3c2Cl)CC1`, the “hERG current change (%, negative = inhibition) at 10uM” value was 17.4%.
In the case of `CC(Sc1nnc(CNc2cccc3ccccc23)n1-c1ccccc1)C(=O)N/N=C/c1ccco1` (stereo not drawn), the “hERG current change (%, negative = inhibition) at 10uM” value is reported as -10.2%.
`c1ccc2c(c1)OCCOCCOCCOCCOc1ccccc1OCCOCCOCCO2` was tested, and the “hERG current change (%, negative = inhibition) at 10uM” value was -62.1%.
For `O=C(CN(c1ccccc1)S(=O)(=O)c1ccc(Cl)cc1)Nc1ccccc1C(=O)N1CCCC1`, the “hERG current change (%, negative = inhibition) at 10uM” value was -54.2%.
`CCN1C(=NCC(C)C)N[C@@H](CCc2ccccc2)[C@H](C(=O)NCC(C)C)[C@H]1C` was tested, and the “hERG current change (%, negative = inhibition) at 10uM” value was -16.2%.
`COc1ccc2nc(C)cc(NCc3ccc(F)cc3)c2c1` was tested, and the “hERG current change (%, negative = inhibition) at 10uM” value was -61.6%.
`CC(NC=O)c1nc2ccccc2n1CCc1ccccc1` (stereo not drawn) was tested, and the “hERG current change (%, negative = inhibition) at 10uM” value was 5.34%.
For `CCC(=O)C(C#N)(c1ccc(OC)c(OC)c1)C(C)C` (stereo not drawn), the “hERG current change (%, negative = inhibition) at 10uM” value was -7.65%.
`O=C(CCCOc1ccccc1)Nc1cccc(C(=O)O)c1` was tested, and the “hERG current change (%, negative = inhibition) at 10uM” value was 12.6%.
In the case of `COc1ccccc1CNCc1ccc(OC)c(OC)c1OC.O=C(O)C(=O)O`, the “hERG current change (%, negative = inhibition) at 10uM” value is reported as -8%.
In the case of `CC(C)(CO)CN1CCC(n2nccc2NC(=O)C2CCCC2)CC1`, the “hERG current change (%, negative = inhibition) at 10uM” value is reported as 11.4%.
For `Cc1nc2ccc(C(=O)N/N=C/c3ccccc3O)cc2[nH]1`, the “hERG current change (%, negative = inhibition) at 10uM” value was 9.25%.
In the case of `COc1ccc(Cl)cc1Nc1cc(C)nc2ccccc12`, the “hERG current change (%, negative = inhibition) at 10uM” value is reported as -73%.
`CCc1ccc(C2C(=O)c3ccccc3C2=O)cc1` was tested, and the “hERG current change (%, negative = inhibition) at 10uM” value was -3.18%.
With `COc1cccc(-c2cc(=O)[nH][nH]2)c1` the “hERG current change (%, negative = inhibition) at 10uM” value was 18%.
With `COc1ccc(N2CCN(C(=O)Cc3ncc(C(F)(F)F)cc3Cl)CC2)cc1` the “hERG current change (%, negative = inhibition) at 10uM” value was -51.9%.
In the case of `CCOC(=O)CNC(=O)c1sc2ncnc(N3CCc4ccccc4C3)c2c1C`, the “hERG current change (%, negative = inhibition) at 10uM” value is reported as -36.6%.
With `O=C(O)C(=O)O.c1ccc(-c2ccccc2OCCOCCN2CCNCC2)cc1` the “hERG current change (%, negative = inhibition) at 10uM” value was 2.27%.
With `COc1ccccc1NC(=O)Nc1nc(CC(=O)Nc2cccc(F)c2)cs1` the “hERG current change (%, negative = inhibition) at 10uM” value was -3.26%.
With `O=C(CSc1nc(-c2ccccc2)cs1)NCc1ccco1` the “hERG current change (%, negative = inhibition) at 10uM” value was -14.9%.
For `CN1CCN(c2cc(N3CCc4ccccc4C3)c(F)cc2[N+](=O)[O-])CC1`, the “hERG current change (%, negative = inhibition) at 10uM” value was -44.2%.
For `COc1ccc(-c2nnc(SCC(=O)NC3CCCCC3)o2)cc1OC`, the “hERG current change (%, negative = inhibition) at 10uM” value was -9.47%.
For `O=C(CSc1nnc(-c2ccccc2)c(-c2ccccc2)n1)NCc1ccco1`, the “hERG current change (%, negative = inhibition) at 10uM” value was -55.5%.
For `Cc1ccc2nc(SCC(=O)N3CCN(C(=O)c4ccco4)CC3)[nH]c2c1`, the “hERG current change (%, negative = inhibition) at 10uM” value was -35.3%.
`COc1ccc(OC)c(C(C)NC(=S)NC2CCCCC2)c1` (stereo not drawn) was tested, and the “hERG current change (%, negative = inhibition) at 10uM” value was -6.58%.
For `COc1ccc(CCC(=O)OC(C)C(=O)c2ccc(C)cc2)cc1` (stereo not drawn), the “hERG current change (%, negative = inhibition) at 10uM” value was 0.769%.
For `Cc1ccccc1C(=O)NC1CC2CCCC(C1)N2Cc1ccccc1` (stereo not drawn), the “hERG current change (%, negative = inhibition) at 10uM” value was -25%.
`CCn1c(SCC(=O)N/N=C(\C)c2ccncc2)nnc1-c1ccc(C)cc1` was tested, and the “hERG current change (%, negative = inhibition) at 10uM” value was -20.6%.
With `COc1ccc(-c2[nH]n(-c3ccc([N+](=O)[O-])cc3)c(=O)c2C=NCc2ccncc2)cc1` the “hERG current change (%, negative = inhibition) at 10uM” value was -3.44%.
With `O=C(CN1C(=O)C2CC=CCC2C1=O)Nc1ccccc1N1CCCC1` (stereo not drawn) the “hERG current change (%, negative = inhibition) at 10uM” value was 6.41%.
For `NC(=O)c1ccc(N2CCN(S(=O)(=O)c3ccccc3)CC2)c([N+](=O)[O-])c1`, the “hERG current change (%, negative = inhibition) at 10uM” value was -58.7%.
In the case of `Fc1ccc(OCCCCCN2CCCC2)cc1`, the “hERG current change (%, negative = inhibition) at 10uM” value is reported as 4.62%.
In the case of `Cc1nc(SCC(=O)NC(=O)NC(C)(C)C)nc(C)c1C`, the “hERG current change (%, negative = inhibition) at 10uM” value is reported as -8.95%.
In the case of `CCCN1CCN(C(=O)CCc2nnc3ccc(N4CCN(c5cccc(OC)c5)CC4)nn23)CC1`, the “hERG current change (%, negative = inhibition) at 10uM” value is reported as -54.9%.
In the case of `O=C(NC1CCCCC1)c1ccc(S(=O)(=O)NCc2cccnc2)cc1`, the “hERG current change (%, negative = inhibition) at 10uM” value is reported as 5.88%.
With `Cc1nonc1NC(=O)CSc1nc2ccc(Cl)cc2[nH]1` the “hERG current change (%, negative = inhibition) at 10uM” value was 3.09%.
For `COc1ccc(-c2ocnc2C(=O)Nc2ccc3c(c2)CCC3)cc1`, the “hERG current change (%, negative = inhibition) at 10uM” value was 8.64%.
In the case of `CC(C)NC(=O)[C@H](CSCc1ccccc1)N1Cc2ccccc2C1=O`, the “hERG current change (%, negative = inhibition) at 10uM” value is reported as -40%.
With `NC(=O)c1ccc(NC(=O)CCCc2nc(-c3ccccc3Cl)no2)cc1` the “hERG current change (%, negative = inhibition) at 10uM” value was 18.4%.
In the case of `Fc1ccccc1N1CCN(Cc2c(F)cccc2F)CC1`, the “hERG current change (%, negative = inhibition) at 10uM” value is reported as 7.89%.
In the case of `COc1ccc(CCC(C)NCc2cccc(Br)c2)cc1` (stereo not drawn), the “hERG current change (%, negative = inhibition) at 10uM” value is reported as -64.6%.
